# Experimental data from paper PMC4552634, “A New Set of Chemical Starting Points with Plasmodium falciparum Transmission-Blocking Potential for Antimalarial Drug Discovery” (PLoS ONE, 2015).
# Like-named read-outs stand apart in the source and are kept apart here. The campaign covered roughly 13,000 compounds. About 3,200 (25%) showed an effect of 50% or more. The list shows a part of the results.
# Tested on: P. falciparum stage V gametocytes
# Parameters: BacTiter-Glo ATP luminescence viability of purified stage V gametocytes in 384-well plates, per cent inhibition versus DMSO
# Details: 48 h, 5 µM, inhibitor
Compound,% Inhibition [%],% Inhibition (% Inhibition) [%]
CCn1cc(-c2cc(C(=O)Nc3ccc(OC)cc3C)c3ccccc3n2)c(C)n1 [TCMDC-124457],71.47,
N#Cc1ccc(C(=O)NC2CCN(CCCCCNC(=O)/C=C/c3ccc(Cl)c(Cl)c3)CC2)cc1 [TCMDC-135837],78.66,
Fc1ccc2nc(Nc3nc(-c4ccccn4)cs3)sc2c1 [TCMDC-125540],71.85,
N#Cc1c(Cl)cccc1Oc1ccc(S(=O)(=O)NC2CCC(CN3CCC(c4c[nH]c5ccccc45)CC3)CC2)cc1 (stereo not shown) [TCMDC-140167],,10.9
CCN(c1ccc(O)c(CN2CCCCC2)c1)c1ccc([N+](=O)[O-])cn1 [TCMDC-138001],10.77,
Fc1ccc2nc(-c3ccc(-c4ccc(CN5CCN(c6cnccn6)CC5)cc4)s3)[nH]c2c1 [TCMDC-133893],9.584,
CN(C)c1ccc(CN2CCC(NC(=O)c3ccc(-c4ccccc4Cl)s3)CC2)cc1 [TCMDC-134328],-0.5721,
COc1cccc(C(=O)C2CC2CN2CC=C(c3c[nH]c4ccc(OC)nc34)CC2)c1 (stereo not shown) [TCMDC-136875],11.19,
CC(=O)Nc1ccc2[nH]cc(C3CCN(CC4CCC(NC(=O)/C=C/c5ccc(Cl)c(Cl)c5)CC4)CC3)c2c1 (stereo not shown) [TCMDC-139852],,29.73
Nc1nccc2ccc(-c3cccnc3)cc12 [TCMDC-136599],30.25,
O=C(/C=C/c1ccc(Cl)c(Cl)c1)NCCCCCN1[C@@H]2CC[C@H]1CC(c1c[nH]c3ccc(O)cc13)C2 (stereo partly shown) [TCMDC-139295],,11.46
c1ccc(-n2cncn2)cc1 [TCMDC-124291],2.88,
COc1ccc(NC(=O)C2c3ccccc3C(=O)N(C3CCCC3)C2c2cccs2)c(OC)c1 (stereo not shown) [TCMDC-125288],-16.95,
Cc1ccc2cc(C3NC(=O)c4ccccc4N3)c(Cl)nc2c1 (stereo not drawn) [TCMDC-124480],-10.78,
COc1ccc2cc(C=NNc3nc4ccccc4[nH]3)c(Cl)nc2c1 [TCMDC-124889],-71.34,
O=C(O[C@@H]1CN[C@H](C#Cc2cc3c(Nc4ccc5c(cnn5Cc5ccccc5)c4)ncnc3s2)C1)N1CCCC1 [TCMDC-135376],21.76,
CCn1c(-c2ccccc2)cc2nnc3ccccc3c21 [TCMDC-138220],3.318,
CC(C)c1nc2c(N)nc(N)nc2nc1N [TCMDC-141986],9.894,
Oc1ccc(CCNc2nc(NCc3ccc4cc(Cl)ccc4c3)nc(N3CCNCC3)n2)cc1 [TCMDC-133782],-8.892,
CCn1c(-c2nonc2N)nc2c(-c3cccc(Cl)c3)ncc(OCCCNCc3cnc(C)nc3N)c21 [TCMDC-135956],99.17,
c1ccc(CCNCc2ccc(-c3ccc(CNCc4ccc5c(c4)OCO5)cc3)nc2)cc1 [TCMDC-141648],21,
Cc1ccc(C(=O)Nc2cccc(CN3CCCN(Cc4ccc(O)cc4)CC3)c2)s1 [TCMDC-141858],30.58,
N#Cc1ccc(N(CCOc2ccc3c(c2)CCC(=O)N3)Cc2ccccc2C(F)(F)F)cc1C(F)(F)F [TCMDC-132801],23.33,

Compound,% Inhibition [%],% Inhibition (% Inhibition) [%]
O=C(C=Cc1ccc(F)c(Br)c1)NC1CCC(CN2CCC(c3c[nH]c4ccccc34)CC2)CC1 (stereo not shown) [TCMDC-139919],,-60.64
c1ccc(Oc2ccc(Nc3nc(NCCc4cnc[nH]4)nc(NC4CCCC4)n3)cc2)cc1 [TCMDC-139745],20.05,
O=C(/C=C/c1ccc(Cl)cc1)NC1CCC(CN2CCC(c3c[nH]c4ccccc34)CC2)CC1 (stereo not shown) [TCMDC-139701],,108.5
CC(C)N1CCN(C(CN2CCN(CCCOc3ccc4nonc4c3)CC2)c2ccc(F)cc2)CC1 (stereo not shown) [TCMDC-135500],92.96,
Fc1cccc(COc2ccc(Nc3ncnc4sc(C#Cc5ncc[nH]5)cc34)cc2Cl)c1 [TCMDC-135407],-1.353,
CCOc1cc(NCCCNc2ncc([N+](=O)[O-])cc2C)nc2ccccc12 [TCMDC-139265],-18.92,
CCNC(=O)N[C@@H]1CN[C@@H](C#Cc2cc3c(Nc4ccc(OCc5cccc(F)c5)c(Cl)c4)ncnc3s2)C1 [TCMDC-135409],-11.09,
CCCc1ccc(C2CCN(CCCCNC(=O)c3ccc(NC(=O)c4ccc(Cl)cc4)cc3)CC2)cc1 [TCMDC-138358],87.46,
O=C(NC1CCCCN(Cc2ccc3c(c2)OCCO3)C1)c1cc(-c2ccccc2F)cs1 (stereo not drawn) [TCMDC-134517],-15.69,
O=C(Nc1cccc(-c2ccc(CN3CCCC3)cc2)c1)c1ccc(F)cc1 [TCMDC-132636],-0.2818,
N#Cc1ccc2c(c1)CCN(CCC1CCC(NC(=O)/C=C/c3c[nH]c4ccc(F)cc34)CC1)CC2 (stereo not shown) [TCMDC-139667],-9.203,
CC(Cc1ccc(Oc2ccc(Cl)cc2)cc1)NCC(O)c1cccc(Cl)c1 (stereo not shown) [TCMDC-131511],4.056,
CC(=O)Nc1ccc(CNCCc2ccc(NC(=O)c3cc(Cl)cc(Cl)c3)cc2)cc1 [TCMDC-140678],2.681,
CC(=O)Nc1ccc2[nH]cc(C3CCN(CC4CCC(NC(=O)/C=C/c5ccc(Cl)c(Cl)c5)CC4)CC3)c2c1 (stereo not shown) [TCMDC-139851],,9.174
COc1ccccc1NC(=O)OC(COc1ccc(N)cc1)CN1CC=C(c2ccccc2)CC1 (stereo not shown) [TCMDC-136486],60.38,
CCCCc1cc(NCc2ccncc2)nc(Nc2ccc(OC)cc2)n1 [TCMDC-134010],-13.59,
Oc1ccccc1CN1CCC2(CCCN(Cc3ccccc3F)C2)C1 (stereo not shown) [TCMDC-124620],28.07,
C(=N\Nc1nccc2sc(-c3cccnc3)cc12)/c1cccnc1 [TCMDC-135297],-1.822,
Cc1cc(OCCCNc2nc(NCCc3ccc(O)cc3)nc(N3CCNCC3)n2)c(Cl)c(C)c1Cl [TCMDC-134048],-28.15,
O=C(Nc1ccc([N+](=O)[O-])cc1)c1nn(-c2ccccc2)cc1N=Cc1cccc(O)c1 [TCMDC-124108],-28.07,
Cn1c(=O)c(-c2c(Cl)cccc2Cl)cc2cnc(Nc3ccc(N4CCOCC4)cc3)nc21 [TCMDC-137156],-23.94,
CN(c1ccc2c(c1)nc(NCc1ccc(F)cc1)n2C)c1ccnc(Nc2ccc(CS(C)(=O)=O)cc2)n1 [TCMDC-138747],36.21,
O=C(/C=C/c1ccc([N+](=O)[O-])cc1)NC1CCC(CN2CCC(c3c[nH]c4ccccc34)CC2)CC1 (stereo not shown) [TCMDC-139950],,23.65

Compound,% Inhibition [%],% Inhibition (% Inhibition) [%]
O=C(C=Cc1ccc(F)c(Br)c1)NC1CCC(CN2CCC(c3c[nH]c4ccccc34)CC2)CC1 (stereo not shown) [TCMDC-139908],,99.67
CCNC(=O)Nc1ccc(N(C)c2ccnc(Nc3ccc(CS(C)(=O)=O)cc3)n2)cc1 [TCMDC-138759],-39.6,
O=C(/C=C/c1ccc(Cl)cc1)NC1CCC(CN2CCC(c3c[nH]c4ccccc34)CC2)CC1 (stereo not shown) [TCMDC-139716],,101.2
O=C(c1ccc(Cl)cc1)C1CCN(CCCOc2ccc3c(c2)CCNCC3)CC1 [TCMDC-141781],60.35,
COc1ccnc(NCCCNCc2cn(S(=O)(=O)c3ccccc3)c3ccccc23)c1 [TCMDC-140380],99.09,
O=C(c1ccc(Cl)cc1)N1CCCC(C(=O)N(Cc2nnc(-c3ccccc3Cl)o2)C2CC2)C1 (stereo not shown) [TCMDC-125331],-2.423,
N#Cc1ccc(-c2ccc(C(=O)NCCCCN3CCC(c4ccncc4)CC3)cc2)cc1 [TCMDC-135811],-0.7108,
O=C(Nc1ccc(OC2CCN(Cc3ccc(F)cc3)C2)c(Cl)c1)c1ccccc1 (stereo not shown) [TCMDC-133762],42.11,
CN1CCN(c2ccnc3ccc(NC(=O)Nc4c(Cl)cccc4Cl)cc23)CC1 [TCMDC-139352],-27.77,
CCc1c(C)nc(-n2nc(C)cc2NC(=O)CCc2ccccc2)[nH]c1=O [TCMDC-124934],-11.5,
N#Cc1ccc2c(c1)CCN(CCC1CCC(NC(=O)/C=C/c3nc4ccccc4s3)CC1)CC2 (stereo not shown) [TCMDC-139686],-32.82,
CCOC(=O)C1=C(C)N=c2sc(=Cc3cc(Cl)ccc3O)c(=O)n2C1c1ccc2c(c1)OCO2 (stereo not drawn) [TCMDC-124113],66.04,
CC(=O)Nc1ccc(OCCN(CC(C)C)c2ccc(C(F)(F)F)c(C#N)c2)c(Cl)c1 [TCMDC-132793],18.14,
CN(C)c1ccc(CN2CCCCC(NC(=O)c3cc(-c4ccccc4F)cs3)C2)cc1 (stereo not drawn) [TCMDC-134471],-62.25,
O=C(N[C@@H](Cc1ccccc1)[C@H](O)CNC1CCCc2ccccc21)c1cc(C2CCCC2)cc(N2CCCC2=O)c1 (stereo partly shown) [TCMDC-134656],-0.2102,
O=C(O)C(F)(F)F.O=C1CCCN1CCCNCc1ccc(-c2ccc(-c3nc4cc(C(F)(F)F)ccc4[nH]3)s2)cc1 [TCMDC-132764],-35.61,
O=C(/C=C/c1ccc([N+](=O)[O-])cc1)NC1CCC(CN2CCC(c3c[nH]c4ccccc34)CC2)CC1 (stereo not shown) [TCMDC-139934],,72.83
COc1ccc(NC(=O)/C=C/c2ccccc2Cl)cc1OCCN1CCC(N2CCCC2)CC1 [TCMDC-140919],-16.17,
CN(C)CCCOc1ccc(CN2CCC(c3c[nH]c4ccc(NCC5CCCCC5)cc34)CC2)cc1 [TCMDC-140737],96.97,
Cc1nc2sccn2c1C(=O)NCCc1ccccc1Cl [TCMDC-136538],1.524,
O=C(NCCCCN1CCC(c2ccc3c(c2OCCO)CCCC3)CC1)c1ccc2oc(-c3ccc(C(F)(F)F)cc3)cc2c1 [TCMDC-138771],113.6,
